Assay outcomes: PubChem, The Scripps Research Institute Molecular Screening Center
Only some compounds are listed: those with a hit (about 2.4% of all), similar ones and a draw of the others.
UHRF1 MBD2 ctr = blocks human UHRF1 binding to methylated DNA. UHRF1 binding to methylated oligo, TR-FRET. actives 0.75% (n = 370,000). inhibition, % at 4.4 µM; in the data active means inhibition above about 21%;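 further: UHRF1 SRA domain binding a hemimethylated CpG hairpin DNA probe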
LEDGF integ inh = blocks HIV-1 LEDGF/p75-dependent DNA integration. actives 0.64% (n = 370,000). TR-FRET IN-LEDGF/p75 DNA integration, Eu/Cy5. inhibition, % at 3.7 µM;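 active means inhibition above the screen-wide mean plus 3 SD, cut at about 13% in these data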;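 further: signal is the Cy5 over europium emission ratio at 671 and 618 nm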
MBD2 inh = MBD2-methylated oligo binding inhibition. actives 0.31% (n = 370,000). TR-FRET, MBD2 binding to methylated oligonucleotide. Q9UBB5. inhibition, % at 4.4 µM; in the data active means inhibition above about 13%
Target sequence (Q9UBB5 whole entry, looked up): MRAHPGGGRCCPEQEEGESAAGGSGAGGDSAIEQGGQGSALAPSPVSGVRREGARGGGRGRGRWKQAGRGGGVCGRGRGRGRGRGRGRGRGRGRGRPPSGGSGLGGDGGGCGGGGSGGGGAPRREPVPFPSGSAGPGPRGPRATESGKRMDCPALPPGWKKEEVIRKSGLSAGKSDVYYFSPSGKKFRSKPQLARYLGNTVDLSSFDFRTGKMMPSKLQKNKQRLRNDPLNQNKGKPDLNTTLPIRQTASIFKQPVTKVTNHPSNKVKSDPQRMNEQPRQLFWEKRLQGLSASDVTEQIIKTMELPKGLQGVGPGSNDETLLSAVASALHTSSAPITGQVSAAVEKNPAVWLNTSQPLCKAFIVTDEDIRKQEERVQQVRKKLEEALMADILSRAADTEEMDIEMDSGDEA
PLCb3 inh = blocks human PLC-beta3 enzyme activity; inhibition, % at 12.2 µM; actives 0.18% (n = 370,000); AID 720704; Purified PLC-beta3, fluorogenic substrate, fluorescence
PLC-gamma1 inh = blocks human PLC-gamma1 enzyme activity; AID 720700; inhibition, % at 12.2 µM; actives 0.84% (n = 370,000); purified PLC-gamma1, fluorogenic substrate, fluorescence; P19174; in the data active means inhibition above about 9.5%
PLCgamma1 ctr = counter-screen for PLC-beta3 inhibitors: inhibitors of human PLC-gamma1; shares compounds with PLC-gamma1 inh; purified PLC-gamma1, fluorogenic substrate, fluorescence; inhibition, % at 12.3 µM; actives 3.1% (n = 3,300); AID 743258; in the data active means inhibition above about 9.5%
PLCb3 confirm = human PLC-beta3 inhibition, confirmation; shares compounds with PLC-gamma1 inh; inhibition, % at 12.3 µM; purified PLC-beta3, fluorogenic substrate fluorescence; actives 1% (n = 3,300)
Of the large screens only hits and unclear results are named; the others gave an inactive call (follow-up assays come after a bar, where shown). Unless noted, no stated cut-off is given here; in the data, active means inhibition above about 11%; inactive means the rest.

CN(C)c1ncnc2[nH]ncc12	PLC-gamma1 inh 13.1 | PLCgamma1 ctr inactive | PLCb3 confirm inactive
Cc1ccc(C(=O)N2CCN(S(=O)(=O)c3ccc(C)c([N+](=O)[O-])c3)C2)cc1	PLC-gamma1 inh 10 | PLCgamma1 ctr inactive | PLCb3 confirm inactive
CCCCOC(=O)C1=C(C)N(C)C(=O)NC1c1cc2c(cc1Br)OCO2 (stereo not drawn)	none
CC(C)=NOc1nc(N(C)C)nc(N2CCOCC2)n1	PLCb3 inh 10.9, PLC-gamma1 inh 10.9 | PLCgamma1 ctr inactive | PLCb3 confirm inactive
CC1Cc2nc(SCC(=O)NCC3CCCO3)n(-c3ccc(F)cc3)c(=O)c2S1 (stereo not drawn)	none
O=S1(=O)c2ccc(N3CCCC3)cc2Oc2ccccc2CN1Cc1cn(Cc2ccc(C(F)(F)F)cc2)nn1	none
COc1ccccc1N1CCN(C(=O)c2ccc3c(c2)nc(C)n3-c2cc(OC)c(OC)c(OC)c2)CC1	none
COC(=O)c1cn(C(=O)c2cc(OC)cc(OC)c2)c2ccccc12	none
Cc1cccc(Nc2nnc(SCc3cn4ccsc4n3)s2)c1	PLC-gamma1 inh 10 | PLCgamma1 ctr inactive | PLCb3 confirm inactive
COC(=O)C1CN(C2CCCC2)CCS(=O)(=O)N1Cc1cn(Cc2ccc(F)cc2)nn1 (stereo not drawn)	none
CCOc1ccc(NC(=O)CNC(=O)c2ccc(OC)cc2)cc1	none
CCS(=O)(=O)c1ccc2oc(SCC(=O)Nc3ccc(OC)cc3OC)nc2c1	none
COC(=O)[C@]12C[C@H](CC(=O)N3CCN(C(=O)C4CC4)CC3)C(=O)N(Cc3ccc4c(c3)OCO4)C1=C[C@H](C(C)C)O[C@@H]2C1CC1	none
O=C(O)c1ccc2c(c1)C1C=CCC1C(c1cc3c(cc1Br)OCO3)N2 (stereo not drawn)	none
Cc1cc(NC(=O)CSc2cn(CC(=O)N(C(C)C)C(C)C)c3ccccc23)no1	PLC-gamma1 inh 12 | PLCgamma1 ctr inactive | PLCb3 confirm inactive
COc1ccc(S(=O)(=O)Nc2c(C)nc3nc(C)[nH]n3c2=O)cc1	PLC-gamma1 inh 11.0 | PLCgamma1 ctr inactive | PLCb3 confirm inactive
Cc1cc(C)nc(N/N=C/C2=C(N3CCOCC3)C(=C\c3ccc(Cl)cc3)/CC2)n1	none
CC1CCCCN1S(=O)(=O)c1ccc(N(C(=O)c2cnccn2)C(C(=O)NC2CCCCC2)c2cccs2)cc1 (stereo not drawn)	PLC-gamma1 inh 12.4 | PLCgamma1 ctr inactive | PLCb3 confirm inactive
CN1C(=O)SC(Nc2ccccc2)C1=O (stereo not drawn)	PLC-gamma1 inh 9.5 | PLCgamma1 ctr inactive | PLCb3 confirm inactive
O=C(Cn1ccc([N+](=O)[O-])n1)Nc1nccs1	PLC-gamma1 inh 9.6 | PLCgamma1 ctr inactive | PLCb3 confirm inactive
CCOC(=O)c1c(C2COc3ccccc3O2)csc1NC(=O)c1ccccc1 (stereo not drawn)	PLC-gamma1 inh 12 | PLCgamma1 ctr inactive | PLCb3 confirm inactive
O=C(OCC(=O)c1c[nH]c2ccccc12)c1ccco1	PLCb3 inh 11 | PLCgamma1 ctr inactive | PLCb3 confirm inactive
Cc1ccc(NS(=O)(=O)c2c(F)cc(F)c(Cl)c2F)cc1S(=O)(=O)N1CCOCC1	PLC-gamma1 inh 9.8 | PLCgamma1 ctr inactive | PLCb3 confirm inactive
C=CCN1[C@H](Cc2ccccc2)COc2cc(N3CCSCC3)ccc2S1(=O)=O	none
CCOc1cccc(N(C(=O)C2COc3ccccc3O2)C(C(=O)NC2CCCCC2)c2ccc(O)cc2)c1 (stereo not drawn)	PLCb3 inh 11.0 | PLCgamma1 ctr inactive | PLCb3 confirm inactive
CC(NCc1ccco1)C(=O)N1CCOCC1 (stereo not drawn)	none
OCC1(Cc2cccc(F)c2)CCN(Cc2cccc3nccnc23)CC1	none
Cc1cc(N)n(-c2ccc([N+](=O)[O-])cc2)n1	PLC-gamma1 inh 12 | PLCgamma1 ctr inactive | PLCb3 confirm inactive
CSC[C@H]1CN(c2ccccc2)C(=O)[C@@H]1CC(=O)Nc1ccccc1	PLC-gamma1 inh 9.5 | PLCgamma1 ctr inactive | PLCb3 confirm inactive
COc1cc(NC(=O)CSc2nc(C)cc(=O)[nH]2)cc(OC)c1	none
